These results are taken from PubChem BioAssay.

Activity calls are given as the source filed them.

In assay [1] the test system is Plasmodium falciparum Sir2 (PF13_0152, Sir2A). Description: Plasmodium falciparum Sir2A binding compounds – biochemical, small-molecule microarray, 635 nm fluorescence, primary screen (AID 1098).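 Also: score merges spot fluorescence intensity with its signal-to-noise ratio.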 As to conditions: fluorescence 635 nm, higher = more signal.
A short description of assay [2]: probe aDKK1 binding to arrayed compounds – biochemical, biotinylated probe, 635/667 nm fluorescence, primary screen (AID 1099).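 Also: score merges 667nm spot fluorescence with signal to noise across triplicate slides.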 The note with it: small-molecule microarray, higher = more signal.
A short description of assay [3]: probe aCHRDL2 binding to arrayed compounds – biochemical, biotinylated probe, 635/667 nm fluorescence, primary screen (AID 1100). The note with it: small-molecule microarray, higher = more signal.
Assay [4] can be described thus: change in splice reporter luminescence, either direction, cell-based, HEK293, spliceosome inhibition project, primary screen (AID 1101).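 Also: HEK293 cells carrying a splicing-competent luciferase reporter gene; test concentration not given here.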 The note with it: HEK293 splicing luciferase reporter, 24 h, higher = more signal, called active from +8 up or from −8 down. A general note: In a reporter assay the amount or activity of a reporter protein is the signal.
For assay [5], the target named is Fibroblast growth factor 10 (Homo sapiens) (UniProt O15520). Description: compounds binding fibroblast growth factor 10 – biochemical, small-molecule microarray, 635 nm fluorescence, primary screen (AID 1102). As to conditions: FGF10 binding, fluorescence 635 nm, higher = more signal.
Assay [6] concerns glycogen synthase kinase-3 (GSK3A per assay name; protocol says GSK3B). The assay can be described thus: compounds binding glycogen synthase kinase-3 – biochemical, small-molecule microarray, 635 nm fluorescence, GSK3A, primary screen (AID 1103). Also: the record names both GSK3A and GSK3B. As to conditions: fluorescence 635 nm, higher = more signal.
Assay [7] concerns the target Epidermal growth factor receptor (Homo sapiens) (UniProt P00533). The assay can be described thus: compounds binding epidermal growth factor receptor – biochemical, small-molecule microarray, 635 nm fluorescence, primary screen (AID 1104).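 Also: score merges 667 nm emission intensity with spot signal to noise over triplicate slides.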 As to conditions: EGFR binding, higher = more signal.
Assay [8] addresses Follistatin-related protein 3 (Homo sapiens) (UniProt O95633). Description: compounds binding follistatin-related protein 3 – biochemical, small-molecule microarray, 635 nm fluorescence, primary screen (AID 1105).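 Also: score merges emission near 667 nm and signal to noise per printed spot across three slides.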 As to conditions: FSTL3 binding, higher = more signal.
Assay [9] addresses Dickkopf-related protein 1 (Homo sapiens) (UniProt O94907). Description: small molecules binding DKK1 protein – biochemical, small-molecule microarray, 635 nm fluorescence scan, primary screen (AID 1106).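 Also: score merges emission near 667 nm with signal to noise over three replicate slides.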 The note with it: higher = more signal.
The subject of assay [10] is Inhibin beta A chain (activin A). Description: small molecules binding activin A – biochemical, small-molecule microarray, 635 nm fluorescence scan, primary screen (AID 1107).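 Also: mouse activin A protein probed at 4.33 µg/mL on printed slides; score merges bound-protein fluorescence near 667 nm with spot signal-to-noise.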 As to conditions: INHBA, higher = more signal.
The subject of assay [11] is Human papillomavirus type 1a protein E7 (residues 44-93). The assay can be described thus: small molecules binding HPV E7 44-93 – biochemical, small-molecule microarray, residues 44-93, 635 nm fluorescence, primary screen (AID 1108).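 Also: E7 fragment applied at 1 µg/mL in TBST for 1 h at 4 C; score combines spot fluorescence with its signal to noise ratio.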 As to conditions: fluorescence 635 nm, higher = more signal.
A short description of assay [12]: hepatitis C replication reporter changes, two-sided – Huh7 cells, luciferase reporter, HCV replication inhibitor project, primary screen (AID 1109).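 Also: huh7 hepatoma cells harbouring a luciferase neomycin HCV replicon reporter; luciferase luminescence as measure of HCV replicon replication; test concentration not given here.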 As to conditions: Huh7 HCV replicon luciferase reporter, 48 h; higher = more signal.
The target of assay [13] is Left-right determination factor 2 (Homo sapiens) (UniProt O00292). Description: small molecules binding LEFTY2 protein – biochemical, small-molecule microarray, 635 nm fluorescence scan, primary screen (AID 1110). As to conditions: higher = more signal.
Assay [14] has as its target Calmodulin-1 (Homo sapiens) (UniProt P0DP23). Description: small molecules binding calmodulin-1 with EGTA – biochemical, small-molecule microarray, Cy5-labelled CALM1, profiling panel (AID 1111).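 Also: labelled calmodulin applied in Tris saline Tween buffer holding calcium plus EGTA and DTT.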 The note with it: Cy5-CALM1 binding fluorescence, higher = more signal.
The target is the same in assay [15]. The assay can be described thus: small molecules binding Ca-loaded calmodulin-1 – biochemical, small-molecule microarray, Cy5-labelled CALM1, plus calcium, artefact control for SMM control-protein annotation, profiling panel (AID 1112).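 Also: score merges spot fluorescence with signal to noise from triplicate slides.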 As to conditions: Cy5-CALM1 binding fluorescence, higher = more signal.
Assay [16] in a line: probe aWnt5a binding to arrayed compounds – biochemical, biotinylated probe, 635/667 nm fluorescence, primary screen (AID 1113).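 Also: score merges 667 nm fluorescence intensity with signal-to-noise per printed feature.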 As to conditions: small-molecule microarray, higher = more signal.
Assay [17] is described as follows: probe aShh binding to arrayed compounds – biochemical, biotinylated probe, 635/667 nm fluorescence, primary screen (AID 1114).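 Also: probe is biotin-labelled aShh protein from a stem cell growth factor screen; measures binding of labelled protein to compounds printed on the slide; score merges feature fluorescence at 667 nm with signal-to-noise.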 As to conditions: small-molecule microarray, higher = more signal.
A short description of assay [18]: probe aNog binding to arrayed compounds – biochemical, biotinylated probe, 635/667 nm fluorescence, primary screen (AID 1115).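 Also: probe is biotinylated aNog protein used at 0.15 µg/mL for 1 h at 4 C; z-score combines 667 nm fluorescence of each spot with its signal to noise.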 The note with it: small-molecule microarray, higher = more signal.
Assay [19] addresses Torsin-1A-interacting protein 1 (Homo sapiens) (UniProt Q5JTV8). Description: compound microarray binding of lysate hLAP1 – cell lysate, small-molecule microarray, COS7 lysate, 635/667 nm fluorescence, primary screen (AID 1116). The note with it: 635 nm fluorescence, higher = more signal.
Assay [20] has as its target Alpha-bungarotoxin (Bungarus multicinctus) (UniProt P60615). The assay can be described thus: compounds binding labelled alpha-BTX control protein – biochemical, small-molecule microarray, Alexa647 label, 635/667 nm fluorescence, artefact control for SMM control protein annotation, profiling panel (AID 1117). As to conditions: alpha-BTX-A647 binding fluorescence, higher = more signal.

Sequence of Epidermal growth factor receptor (Homo sapiens) (P00533 whole entry, looked up): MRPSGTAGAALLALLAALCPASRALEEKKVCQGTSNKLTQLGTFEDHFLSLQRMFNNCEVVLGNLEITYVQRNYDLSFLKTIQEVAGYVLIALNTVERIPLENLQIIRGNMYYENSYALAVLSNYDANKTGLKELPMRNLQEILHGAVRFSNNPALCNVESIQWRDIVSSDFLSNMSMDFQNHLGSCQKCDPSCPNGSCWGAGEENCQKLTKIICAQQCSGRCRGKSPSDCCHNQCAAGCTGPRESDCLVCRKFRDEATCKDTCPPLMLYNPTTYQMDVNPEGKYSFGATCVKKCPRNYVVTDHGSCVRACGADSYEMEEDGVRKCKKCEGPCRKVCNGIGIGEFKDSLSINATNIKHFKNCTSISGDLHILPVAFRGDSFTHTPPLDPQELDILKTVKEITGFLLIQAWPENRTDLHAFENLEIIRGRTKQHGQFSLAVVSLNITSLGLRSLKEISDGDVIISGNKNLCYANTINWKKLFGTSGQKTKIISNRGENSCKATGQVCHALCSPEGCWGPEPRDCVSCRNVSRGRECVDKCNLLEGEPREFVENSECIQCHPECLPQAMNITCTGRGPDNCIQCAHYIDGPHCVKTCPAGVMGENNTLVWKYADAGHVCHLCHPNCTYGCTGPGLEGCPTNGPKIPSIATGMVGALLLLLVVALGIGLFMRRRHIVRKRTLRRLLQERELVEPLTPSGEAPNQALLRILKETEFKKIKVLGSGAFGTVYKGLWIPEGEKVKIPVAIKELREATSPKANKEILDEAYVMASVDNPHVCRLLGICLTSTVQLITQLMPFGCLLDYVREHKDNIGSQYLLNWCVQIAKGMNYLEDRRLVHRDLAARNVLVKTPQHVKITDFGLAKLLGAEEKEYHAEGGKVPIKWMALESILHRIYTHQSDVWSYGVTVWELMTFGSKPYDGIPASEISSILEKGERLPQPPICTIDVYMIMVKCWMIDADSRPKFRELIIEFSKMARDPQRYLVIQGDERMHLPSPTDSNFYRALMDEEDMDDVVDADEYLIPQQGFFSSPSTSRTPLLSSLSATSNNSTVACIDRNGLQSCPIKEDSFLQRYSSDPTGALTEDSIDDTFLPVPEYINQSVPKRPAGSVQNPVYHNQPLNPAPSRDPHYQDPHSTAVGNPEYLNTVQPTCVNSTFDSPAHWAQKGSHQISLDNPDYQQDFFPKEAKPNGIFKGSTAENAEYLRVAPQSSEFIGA
Sequence of Dickkopf-related protein 1 (Homo sapiens) (O94907 whole entry, looked up): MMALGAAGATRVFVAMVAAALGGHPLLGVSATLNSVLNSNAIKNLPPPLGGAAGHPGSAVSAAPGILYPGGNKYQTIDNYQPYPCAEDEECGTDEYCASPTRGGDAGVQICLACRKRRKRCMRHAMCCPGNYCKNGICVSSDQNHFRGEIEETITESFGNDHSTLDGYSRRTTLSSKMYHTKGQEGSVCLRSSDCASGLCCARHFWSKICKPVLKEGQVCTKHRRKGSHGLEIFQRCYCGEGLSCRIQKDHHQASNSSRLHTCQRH
Sequence of Follistatin-related protein 3 (Homo sapiens) (O95633 whole entry, looked up): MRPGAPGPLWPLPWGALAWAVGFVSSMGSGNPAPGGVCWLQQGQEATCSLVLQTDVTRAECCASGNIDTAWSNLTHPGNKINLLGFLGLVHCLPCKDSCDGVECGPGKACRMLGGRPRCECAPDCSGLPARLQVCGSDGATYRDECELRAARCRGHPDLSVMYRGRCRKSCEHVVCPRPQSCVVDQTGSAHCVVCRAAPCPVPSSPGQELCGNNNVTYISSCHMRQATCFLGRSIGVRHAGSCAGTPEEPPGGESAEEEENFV
Sequence of Fibroblast growth factor 10 (Homo sapiens) (O15520 whole entry, looked up): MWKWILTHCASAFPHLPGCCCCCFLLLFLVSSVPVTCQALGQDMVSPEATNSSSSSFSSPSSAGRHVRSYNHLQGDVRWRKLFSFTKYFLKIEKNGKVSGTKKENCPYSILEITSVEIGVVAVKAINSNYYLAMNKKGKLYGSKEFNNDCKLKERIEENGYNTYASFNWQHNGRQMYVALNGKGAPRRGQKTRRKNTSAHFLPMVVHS
Sequence of Left-right determination factor 2 (Homo sapiens) (O00292 whole entry, looked up): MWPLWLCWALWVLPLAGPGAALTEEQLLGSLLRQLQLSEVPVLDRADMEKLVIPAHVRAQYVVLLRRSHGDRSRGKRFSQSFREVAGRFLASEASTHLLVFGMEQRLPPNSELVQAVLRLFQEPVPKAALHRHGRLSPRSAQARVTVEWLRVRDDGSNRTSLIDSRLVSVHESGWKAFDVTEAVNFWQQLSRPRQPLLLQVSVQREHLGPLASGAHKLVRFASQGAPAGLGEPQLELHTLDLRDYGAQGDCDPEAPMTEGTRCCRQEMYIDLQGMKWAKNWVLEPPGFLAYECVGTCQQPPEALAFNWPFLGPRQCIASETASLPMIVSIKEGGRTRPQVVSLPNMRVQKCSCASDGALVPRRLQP
Sequence of Torsin-1A-interacting protein 1 (Homo sapiens) (Q5JTV8 whole entry, looked up): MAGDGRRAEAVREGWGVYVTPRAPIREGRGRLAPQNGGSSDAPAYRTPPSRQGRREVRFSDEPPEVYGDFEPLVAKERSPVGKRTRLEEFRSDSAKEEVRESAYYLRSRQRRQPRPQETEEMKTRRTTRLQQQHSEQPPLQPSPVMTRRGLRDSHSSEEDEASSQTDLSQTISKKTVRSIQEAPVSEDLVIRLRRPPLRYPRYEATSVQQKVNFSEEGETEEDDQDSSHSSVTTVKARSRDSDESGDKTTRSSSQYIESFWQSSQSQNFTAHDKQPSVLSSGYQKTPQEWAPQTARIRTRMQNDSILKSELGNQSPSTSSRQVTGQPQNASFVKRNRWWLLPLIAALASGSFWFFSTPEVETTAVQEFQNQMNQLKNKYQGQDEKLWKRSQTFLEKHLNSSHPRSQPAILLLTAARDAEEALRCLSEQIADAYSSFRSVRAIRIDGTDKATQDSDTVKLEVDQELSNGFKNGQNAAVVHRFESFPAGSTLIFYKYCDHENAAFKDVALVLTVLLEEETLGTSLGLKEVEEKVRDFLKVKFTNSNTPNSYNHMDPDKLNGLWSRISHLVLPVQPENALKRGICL
Sequence of Alpha-bungarotoxin (Bungarus multicinctus) (P60615 whole entry, looked up): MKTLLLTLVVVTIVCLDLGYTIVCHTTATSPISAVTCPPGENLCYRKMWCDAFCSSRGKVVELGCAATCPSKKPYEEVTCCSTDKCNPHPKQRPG

As for `COc1ccc(CCNC(=O)[C@@]2(C)c3ccccc3C(=O)N(Cc3ccccc3)[C@H]2c2ccc(CO)cc2)cc1`, the composite z-score in assay [1] was determined as 1.49; in assay [2], 0.28; in assay [3] it was 0.376; in assay [5] it was 1.26; in assay [6] it was 0.707; in assay [7], 0.433. In addition, the composite z-score was determined as 1.43 in [8]; 0.548 in assay [9]; 0.684 in [10]; 1.16 in assay [11]; 0.449 in assay [13]; 0.617 in assay [14]. Moreover, the composite z-score in [15] is -0.703; in assay [16], 0.0618; in [17], 0.0141; in [18], 0.304; in assay [19], 1.56; in [20], 1.78. Moreover, the z-score in assay [4] was -0.278 (inactive); in assay [12], -2.06.
Regarding `O=C1O[C@H](c2ccccc2)[C@H](c2ccccc2)N2[C@H]1[C@@H](C(=O)N1CCCCCCC1)[C@]1(C(=O)Nc3ccc(C#CC4=CCCCC4)cc31)[C@H]2c1ccc(O)cc1`, the composite z-score is 2.14 in assay [1]; 3.14 in assay [2]; 1.72 in assay [3]; 1.67 in [5]; 1.5 in [6]; 2.04 in [7]. Moreover, the composite z-score in assay [8] was 1.69; in assay [9], 2.71; in [10] it was 2.04; in assay [11] it was 1.54; in assay [13], 1.78; in assay [14], 3.22. In addition, the composite z-score stood at 2.02 in assay [15]; 1.68 in assay [16]; 3.35 in assay [17]; 3.53 in [18]; 5.98 in assay [19]; 5.18 in assay [20]. Moreover, the z-score in assay [4] was -0.944 (inactive); in assay [12] it was -2.29.
For `O=S(=O)(NCCCO)c1ccc(Br)cc1`, the composite z-score in [1] turned out to be 0.373; in [2] it was 0.101; in assay [3], 0.248; in assay [5], 0.568; in [6] it was 0.309; in assay [7] it was 0.598. Besides, the composite z-score was 0.175 in assay [8]; -0.0155 in assay [9]; 0.363 in assay [10]; 0.54 in assay [11]; 0.548 in assay [13]; 0.873 in assay [14]. Besides, the composite z-score was 0.698 in [15]; 0.0251 in assay [16]; -0.138 in assay [17]; -0.122 in assay [18]; 0.365 in assay [19]; 0.284 in assay [20]. For the same compound, the results for the z-score in assay [4] and in assay [12] were -1.03 (inactive) and -0.164, respectively.
`C/C=C/[C@H](CCn1cc([C@H](O)c2ccccc2)nn1)[Si](C)(C)c1ccc(OC)cc1`: the composite z-score is 0.0765 in [1]; -0.49 in assay [2]; 0.503 in assay [3]; -0.607 in assay [5]; -0.855 in assay [6]; -1.52 in assay [7]. For the same compound, the composite z-score in assay [8] was -1.72; in [9], -0.338; in assay [10] it was -0.343; in assay [11] it was -0.0636; in [13], -0.915; in [14], -1.41. Also, the composite z-score in assay [15] is -1.41; in assay [16], -0.233; in assay [17], -0.0769; in assay [18], -0.272; in [19], -0.66; in [20], -0.977. Moreover, the z-score in [4] is 0.264 (inactive); in [12], -1.78.
Regarding `COc1ccc([Si](C)(C)[C@@H]2[C@@H](CCO)O[C@]3(C(=O)N(Cc4ccccc4)c4ccc(N(C=O)c5ccccc5)cc43)[C@H]2C)cc1`, the composite z-score in [1] is 0.622; in assay [2], -0.185; in [3], -0.025; in assay [5] it was 0.454; in [6], -0.141; in assay [7], 0.012. The composite z-score in [8] was -0.0895; in assay [9], 0.169; in assay [10] it was 0.328; in [11], -0.736; in [13], 0.391; in [14] it was 0.194. Further, the composite z-score in assay [15] was 0.841; in assay [16] it was -0.117; in [17] it was 0.0684; in [18], -0.0036; in assay [19], 0.301; in assay [20], -0.525. For the same compound, the figures for the z-score in assay [4] and in [12] were -1.1 (inactive) and -4.14, respectively.
